# Data taken from PubChem BioAssay (Tox21).
# Values joined by “and” are separate entries in the source; they are usually repeats but may differ in a detail not shown here. Equal values may be shown once. Inconclusive results are not listed. Where a call stands in place of a potency, no number is given. A structure can be active in one record and inactive in another. Active and inactive are the calls of the source. Unless noted, calls come from the whole dose curve; as a rule, active = well fitted curve in the direction sought with a large enough effect in the repeat runs; inconclusive = weak or mixed curves; inactive = no such curve, though single readings can be large; an effect the other way counts as inactive or inconclusive.
# Experiments:
# [1] = qHTS assay for small molecules that induce genotoxicity in human embryonic kidney cells expressing luciferase-tagged ATAD5 (AID 651632); note: nearly all actives have a fitted effect of over 15% in size
# Method in brief: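 Luminescent reporter readout, HEK293T ATAD5-luc line: 16 hr drug exposure (37C, 5% CO2) followed by Amplite, 30 min RT.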
# [2] = qHTS assay for small molecule agonists of the p53 signaling pathway - cell viability (AID 651633; calls by dose curve; note: nearly all actives have a fitted effect of over 30% in size; note: potency is the fitted concentration of half-maximal effect)
# Method in brief: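 p53RE-bla cells, seeded at 4,000 per well and rested 5 h at 37 C/5% CO2, received compounds in DMSO for 16 h at 37 C. CellTiter-Glo was then added, and luminescence was read after 30 min at room temperature to gauge cytotoxicity.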
# [3] = qHTS assay for small molecules that induce genotoxicity in human embryonic kidney cells expressing luciferase-tagged ATAD5 - cell viability (AID 651634; calls by dose curve; note: nearly all actives have a fitted effect of over 25% in size; note: potency is the fitted concentration of half-maximal effect)
# Method in brief: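 Viability read: CellTiter-Fluor fluorescence, 30 min at 37C. Cells: HEK293T, luciferase-tagged ATAD5. Exposure: 15.5 hr, 37C, 5% CO2, compound or DMSO vehicle.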
# [4] = qHTS assay for small molecule disruptors of the mitochondrial membrane potential - cell viability (AID 720634; calls by dose curve; note: nearly all actives have a fitted effect of over 20% in size; note: potency is the fitted concentration of half-maximal effect)
# Method in brief: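 HepG2, 1 hr compound, 37 C. ATP luminescence via CellTiter-Glo, 30 min RT, same well as m-MPI.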
# [5] = qHTS assay for small molecule disruptors of the mitochondrial membrane potential (AID 720635); note: potency is the fitted concentration of half-maximal effect
# Method in brief: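 HepG2 cells (2,000/well) attached overnight at 37C, then took compound for 1 hr at 37C, 5% CO2. Mito-MPS dye was added for 30 min; fluorescence was read at 490/535 nm (monomers) and 540/590 nm (aggregates).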
# [6] = qHTS assay to test for compound auto fluorescence at 590 nm (red) in HepG2 cells (AID 720674)
# Method in brief: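 Compound auto-fluorescence is scored relative to Rose Bengal sodium, measured at 540/590 nm in live HepG2 cultures after 1 hr compound contact (37 C, 5% CO2).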
# [7] = qHTS assay to test for compound auto fluorescence at 535 nm (green) in HepG2 cells (AID 720675)
# [8] = qHTS assay to test for compound auto fluorescence at 460 nm (blue) in HEK293 cells (AID 720678)
# Method in brief: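 Cells were seeded and left to adhere for 4-5 hr at 37C. Compounds were then pin-transferred. After an overnight incubation at 37C under 5% CO2, intrinsic fluorescence at 405/460 nm was measured and referenced to triamterene.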
# [9] = qHTS assay to test for compound auto fluorescence at 590 nm (red) in HEK293 cells (AID 720679)
# Method in brief: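 Each well held 2,000 HEK293 cells in medium containing 10% dialyzed FBS. Following 4-5 hr attachment at 37C, 23 nL test compound or DMSO was added; plates sat overnight, and red fluorescence (540/590nm) was recorded.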
# [10] = qHTS assay to test for compound auto fluorescence at 535 nm (green) in HEK293 cells (AID 720680)
# [11] = qHTS assay to test for compound auto fluorescence at 460 nm (blue) in HEK293 cell free culture (AID 720681)
# Method in brief: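 Test compounds were pinned into cell-free culture medium (DMEM with 10% FBS) and fluorescence was read directly at Ex/Em 405/460 nm. Signals were expressed as fluorescence equivalents of triamterene, with DMSO vehicle as control.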
# [12] = qHTS assay to test for compound auto fluorescence at 535 nm (green) in HEK293 cell free culture (AID 720682)
# Method in brief: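 DMEM + 10% FBS, cell-free; cpd or DMSO pinned in; Ex485/Em535 read; output as fluorescein-equivalent signal.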
# [13] = qHTS assay to test for compound auto fluorescence at 590 nm (red) in HepG2 cell free culture (AID 720684)
# Method in brief: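 Measured in medium alone (MEM containing 10% FBS) following pintool addition of compound; emission at 590 nm with 540 nm excitation, referenced to Rose Bengal sodium.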
# [14] = qHTS assay to test for compound auto fluorescence at 460 nm (blue) in HepG2 cell free culture (AID 720685)
# Method in brief: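 Compound (23 nL) or DMSO pinned into cell-free MEM with 10% FBS; blue fluorescence read at 405/460 nm excitation/emission, expressed as auto-fluorescence equivalency to triamterene.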
# [15] = qHTS assay to test for compound auto fluorescence at 535 nm (green) in HepG2 cell free culture (AID 720686)
# [16] = qHTS assay to test for compound auto fluorescence at 460 nm (blue) in HepG2 cells (AID 720687)
# Method in brief: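 Cells (2,000/well in MEM with 10% FBS) attached overnight at 37 C, then were exposed to compound or DMSO for 1 hr at 37 C, 5% CO2. Fluorescence read at Ex/Em 405/460 nm, expressed as triamterene-equivalent signal.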
# [17] = qHTS assay to test for compound auto fluorescence at 590 nm (red) in HEK293 cell free culture (AID 720683)
# Method in brief: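 Tox21 10K library compounds were pinned into cell-free DMEM with 10% FBS and fluorescence was read at excitation 540 nm. Activity is expressed as Rose Bengal sodium equivalency.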
# [18] = molecular target: Glucocorticoid receptor (Homo sapiens) (UniProt P04150); experiment: qHTS assay to identify small molecule agonists of the glucocorticoid receptor (GR) signaling pathway (AID 720691; active = well fitted activation curve with a large enough effect in the signal ratio in the repeat runs, not every such curve was filed as active; the % refers to the signal ratio; note: potency is the fitted concentration of half-maximal effect); settings: GR-bla HeLa, beta-lactamase reporter ratio, 18 h; activation: at 62.4 µM (top of the series)
# Sequence of Glucocorticoid receptor (Homo sapiens) (P04150 whole entry, looked up): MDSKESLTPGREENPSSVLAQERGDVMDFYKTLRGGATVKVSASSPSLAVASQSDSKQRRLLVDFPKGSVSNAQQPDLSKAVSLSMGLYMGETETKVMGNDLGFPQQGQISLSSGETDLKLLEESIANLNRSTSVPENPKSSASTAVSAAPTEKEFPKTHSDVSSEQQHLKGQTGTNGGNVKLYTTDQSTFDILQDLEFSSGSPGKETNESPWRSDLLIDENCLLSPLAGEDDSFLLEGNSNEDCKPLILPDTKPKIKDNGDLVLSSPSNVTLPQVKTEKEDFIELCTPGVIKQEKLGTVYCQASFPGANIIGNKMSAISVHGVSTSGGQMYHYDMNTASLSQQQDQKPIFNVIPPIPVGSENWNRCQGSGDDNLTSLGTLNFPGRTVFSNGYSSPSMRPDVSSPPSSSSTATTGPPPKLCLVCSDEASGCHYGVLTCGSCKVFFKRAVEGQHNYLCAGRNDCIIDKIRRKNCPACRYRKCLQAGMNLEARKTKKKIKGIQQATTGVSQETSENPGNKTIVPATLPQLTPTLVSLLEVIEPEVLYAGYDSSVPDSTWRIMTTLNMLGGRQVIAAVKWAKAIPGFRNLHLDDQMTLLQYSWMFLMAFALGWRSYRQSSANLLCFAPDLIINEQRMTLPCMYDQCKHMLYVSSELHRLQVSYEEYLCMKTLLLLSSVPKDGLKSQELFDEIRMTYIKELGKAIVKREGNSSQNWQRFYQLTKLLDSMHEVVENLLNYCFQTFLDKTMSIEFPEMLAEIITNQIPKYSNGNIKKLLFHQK
# Method in brief: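 qHTS in GR-bla HeLa cells: 4 h settling at 37 C/5% CO2, 18 h compound incubation at 37 C, 2 h LiveBLAzer B/G FRET substrate at room temperature, fluorescence intensity measured.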
# [19] = qHTS assay for small molecule agonists of the p53 signaling pathway (AID 651631; calls by dose curve; note: nearly all actives have a fitted effect of over 15% in size; note: potency is the fitted concentration of half-maximal effect)
# Method in brief: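 Testing took place in human colorectal HCT-116 cells with stable p53RE-driven beta-lactamase. After 16 h of compound exposure at 37 °C, a FRET substrate was added and fluorescence recorded 2 h later.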
# [20] = molecular target: Glucocorticoid receptor (Homo sapiens) (UniProt P04150); experiment: qHTS assay to identify small molecule antagonists of the glucocorticoid receptor (GR) signaling pathway (AID 720692; active = well fitted inhibition curve with a large enough effect in the signal ratio in the repeat runs, not every such curve was filed as active; the % refers to the signal ratio)
# Method in brief: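 Inhibition of glucocorticoid signalling is measured in HeLa cells with a GRE-controlled beta-lactamase reporter; cells are co-treated with compound and 5 nM dexamethasone (final) for 18 h before FRET substrate readout.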
Compound,Potency [1],Potency [2],Potency [3],Potency [4],Potency [5],outcome [6],Potency [7],Potency [8],outcome [9],outcome [10],Potency [11],outcome [12],outcome [13],Potency [14],Potency [15],Potency [16],outcome [17],Potency [18],Potency [19],Potency [20]
CCCCCCCCCCCCCCn1cc[n+](C)c1,inactive,43.4 µM (active) and 67.8 µM (active) and inactive,61.3 µM (active),54.6 µM (active) and inactive,10.7 µM (active) and 34.3 µM (active),inactive,inactive,inactive,inactive,inactive,inactive,inactive,inactive,inactive,inactive,inactive,,,,
S=C=Nc1ccccc1,inactive,inactive,inactive,inactive,28.2 µM (active),inactive,inactive,inactive,inactive,inactive,inactive,inactive,inactive,inactive,inactive,inactive,inactive,inactive,,
c1csc(-c2ccc(-c3cccs3)s2)c1,,inactive,inactive,,61.1 µM (active),inactive,inactive,inactive,,inactive,inactive,inactive,inactive,,inactive,,,49 µM (active),34.4 µM (active),
COc1cnc(OC)n2nc(NS(=O)(=O)c3c(OCC(F)F)cccc3C(F)(F)F)nc12,inactive,inactive,inactive,inactive,inactive,inactive,inactive,inactive,inactive,inactive,inactive,inactive,inactive,inactive,inactive,inactive,inactive,inactive,,inactive
CC1CN1 (configuration not stated),,inactive,,inactive,inactive,inactive,inactive,inactive,inactive,inactive,inactive,inactive,inactive,inactive,inactive,inactive,inactive,,inactive,
CC[C@H](C)[C@H]1O[C@]2(C=C[C@@H]1C)C[C@@H]1C[C@@H](C/C=C(\C)[C@@H](O[C@H]3C[C@H](OC)[C@@H](O[C@H]4C[C@H](OC)[C@@H](NC)[C@H](C)O4)[C@H](C)O3)[C@@H](C)/C=C/C=C3\CO[C@@H]4[C@H](O)C(C)=C[C@@H](C(=O)O1)[C@]34O)O2,inactive,10.9 µM (active),17.2 µM (active),30.6 µM (active),6.86 µM (active),inactive,inactive,inactive,inactive,inactive,inactive,inactive,inactive,inactive,inactive,inactive,inactive,,,
CCOP(=O)(OCC)Oc1nc(Cl)c(Cl)cc1Cl,inactive,inactive,inactive,inactive,60.8 µM (active),inactive,inactive,inactive,inactive,inactive,inactive,inactive,inactive,inactive,inactive,inactive,inactive,inactive,,
